Experimental data taken from PubChem BioAssay AID504384 (National Center for Advancing Translational Sciences (NCATS), 2011).
Active and inactive are the calls of the source.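 Rule for the calls: active = compound that blocked FSH-driven cAMP in FSH receptor cells, giving a fitted IC50; inactive = the rest.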

These molecules were tested against Follicle-stimulating hormone receptor (Homo sapiens) (UniProt P23945) (assay: Counterscreen for antagonists of the thyroid stimulating hormone receptor: ELISA activity in a Follicle Stimulating Hormone receptor cell line). Conditions: HEK293-FSHR, FSH-induced cAMP ELISA chemiluminescence.
Sequence of Follicle-stimulating hormone receptor (Homo sapiens) (P23945 whole entry, looked up): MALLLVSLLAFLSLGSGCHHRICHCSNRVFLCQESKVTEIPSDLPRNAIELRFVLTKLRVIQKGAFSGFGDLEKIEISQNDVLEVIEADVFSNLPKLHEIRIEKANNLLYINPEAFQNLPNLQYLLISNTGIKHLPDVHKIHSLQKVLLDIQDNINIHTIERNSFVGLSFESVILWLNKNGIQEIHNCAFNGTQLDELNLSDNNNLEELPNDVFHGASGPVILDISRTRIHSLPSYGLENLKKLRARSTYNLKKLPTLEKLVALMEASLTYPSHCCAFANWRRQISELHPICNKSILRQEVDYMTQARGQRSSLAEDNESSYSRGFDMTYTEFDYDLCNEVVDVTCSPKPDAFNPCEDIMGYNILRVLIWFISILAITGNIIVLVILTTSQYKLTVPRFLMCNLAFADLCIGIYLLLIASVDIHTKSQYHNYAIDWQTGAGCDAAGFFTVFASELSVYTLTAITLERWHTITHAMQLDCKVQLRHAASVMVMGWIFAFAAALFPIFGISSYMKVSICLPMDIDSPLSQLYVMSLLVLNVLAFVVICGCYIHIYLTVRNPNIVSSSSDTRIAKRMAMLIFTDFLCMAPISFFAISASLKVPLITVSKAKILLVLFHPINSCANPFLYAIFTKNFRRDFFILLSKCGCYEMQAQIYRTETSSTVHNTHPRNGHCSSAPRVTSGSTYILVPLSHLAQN
Description: TSH is an alpha/beta heterodimeric glycoprotein hormone secreted from the anterior pituitary gland which belongs to the glycoprotein hormone family. The actions of TSH are mediated by a seven-transmembrane receptor, which upon TSH binding couples preferentially to the G-alpha (s) protein (Gs), resulting in activation of adenylate cyclase and increase in cyclic adenosine 3', 5' monophosphate (cAMP). The TSH receptor (THSR) is mainly expressed in thyroid follicular cells and regulates their growth and function. This cell based assay was conducted on a TSHR transfected HEK 293 cell line, measuring cAMP stimulation using antibody-based Homogeneous Time Resolved Fluorescence (HTRF). Our goal is to identify small molecules that will inhibit (antagonize) the thyroid-stimulating hormone receptor (TSHR), a member of the 7 transmembrane-spanning receptor (7TMR) family of cell surface receptors. TSHR-mediated hyperthyroidism is important in thyroid pathology. The development of small molecule antagonists of TSHR may lead to therapeutic approaches for TSHR-mediated hyperthyroidism caused by constitutively activating mutations or stimulating auto-antibodies associated with Graves' disease. Graves' disease is the leading cause of hyperthyroidism and is caused by autoantibodies that stimulate TSHR (TsAbs) causing thyroid growth and unregulated overproduction of thyroid hormones and existing treatments have liabilities (agranulocytosis). In addition, TSHRs are known to be expressed in multiple extrathyroidal tissues including bone, brain, kidney, testis, fat and cells of the immune system but the role of the TSHR in these tissues is not clear. Therefore, TSHR antagonists/inverse agonists could be used as probes of extrathyroidal TSHR function. Finally, TSHR inverse agonists, which are a subclass of antagonists that inhibit agonist-independent (or basal or constitutive) TSHR signaling, could be used to inhibit TSH-independent signaling in patients with recurrent or metastatic thyroid cancer who are receiving thyroid hormone to suppress TSH. In order to confirm specificity of the compounds to the TSHR, a confirmatory assay was conducted on a similar family member, the Follicle Stimulating Hormone (FSH) receptor, transfected into a HEK 293 cell line, using an orthogonal detection technology to measure cAMP stimulation: an ELISA based cAMP competition assay using cAMP-Screen Direct System (Applied Biosystems, Foster City, CA).
Transiently transfected HEK-EM 293 cells or cells stably expressing FSHR were seeded into 96-well plates at a density of 7 x10^4 cells per well in DMEM containing 10% FBS. Cells were cultured for 24 h before incubation for 20 min in HBSS/10 mM HEPES (pH 7.4). To determine the effect of the compound on FSH induced FSHR activity, cells were incubated for 20 min with the compound in HBSS/HEPES without IBMX and subsequently for 40 min with bovine FSH (Sigma) and the compound in HBSS/HEPES supplemented with 1 mM IBMX at 37 C. The levels of cAMP in cells incubated in HBSS/HEPES without IBMX were subtracted in all experiments. After aspiration of the incubation medium, cells were lysed using lysis buffer of the cAMP-Screen Direct system (Applied Biosystems, Foster City, CA). The cAMP content of the cell lysate was determined using the method described in the manufacturer's protocol. The chemiluminescence signal was measured in a VICTOR3 V 1420 multilabel counter (PerkinElmer, Norwalk, CT). The potencies (EC50 and IC50) of the ligands were obtained from dose-response curves by data analysis with GraphPad Prism 4 for Windows.

SMILES	IC50	outcome
COc1ccc(C2Nc3ccccc3C(=O)N2Cc2ccco2)cc1CSc1c(C)cccc1C (stereo unspecified)	14.6 µM (active)	–
CCc1cccc(CC)c1OCc1cc(C2Nc3ccccc3C(=O)N2Cc2ccco2)ccc1OC (stereo unspecified)	–	inactive
Cc1cccc(C)c1OCc1cccc(C2Nc3ccccc3C(=O)N2Cc2ccco2)c1 (stereo unspecified)	8.2 µM (active)	–
COc1ccc(C2Nc3ccccc3C(=O)N2Cc2cccnc2)cc1COc1c(C)cccc1C (stereo unspecified)	32.7 µM (active)	–
COc1ccc(C2Nc3ccccc3C(=O)N2Cc2ccco2)cc1COc1c(C)cccc1C (stereo unspecified)	4.55 µM (active)	–
COc1ccc(C2Nc3ccccc3C(=O)N2Cc2ccco2)cc1COc1c(C)cc(NC(C)=O)cc1C (stereo unspecified)	–	inactive
